Reference: the supplement of paper PMC10600219
Structures can show the parent of a compound that is named as a salt. The full ranking holds about 2,800 compounds; the median of “cell viability relative to vehicle” is about 1.1, and the lowest 2% start at about 0.19. Many of the other results were omitted from the sample, so the lowest values are more common in it than they were.

What follows are compounds tested on NCI-H2228 parental (assay: cell viability relative to vehicle (fraction of vehicle); NCI-H2228 is an ALK-positive lung cancer line and DTP means drug-tolerant persister; higher = less growth inhibition). Details: 100 nM; treatment time 6 days.
In short: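 Values give cell viability as a fraction of vehicle-treated cells. Parental and drug-tolerant persister NCI-H2228 cells (persisters made with 1000 nM of a targeted drug for 13 days) were exposed in 384-well plates to the 3114-agent TargetMol anti-cancer compound library at 100 nM, with DMSO as vehicle. ATP was then read after 6 days by the CellTiter-Glo 3D Cell Viability Assay.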

Row | SMILES | cell viability
1 | CC[C@@]1(O)C(=O)OCc2c1cc1n(c2=O)Cc2cc3ccccc3nc2-1 [(S)-(+)-Camptothecin] | 0.0882
2 | C/C=C(\C)C(=O)N[C@@H](c1ccccc1)[C@@H](O)C(=O)O[C@H]1C[C@@]2(O)[C@@H](OC(=O)c3ccccc3)[C@@H]3[C@]4(OC(C)=O)CO[C@@H]4C[C@H](O)[C@@]3(C)C(=O)[C@H](OC(C)=O)C(=C1C)C2(C)C [Cephalomannine] | 0.129
3 | C[C@]12CC[C@H](O)C[C@H]1CC[C@@H]1[C@@H]2CC[C@]2(C)[C@@H](c3ccc(=O)oc3)CC[C@]12O [Bufalin] | 0.423
4 | O=C(O)CCCCCCCCCO [10-Hydroxydecanoic Acid] | 1.17
5 | C[C@H](Nc1ncnc2[nH]cnc12)c1nc2ccc(F)cc2c(=O)n1-c1ccccc1 [Acalisib] | 1.02
6 | O=C(O)CNC(=O)C1C(=O)N(C2CCCCC2)C(=O)N(C2CCCCC2)C1=O [Daprodustat] | 1.04
7 | CCc1c2c(nc3ccccc13)-c1cc3c(c(=O)n1C2)COC(=O)[C@]3(O)CC [7-Ethylcamptothecin] | 0.054
8 | Cn1c(COP(=O)(NCCBr)NCCBr)cnc1[N+](=O)[O-] [Evofosfamide] | 1.15
9 | C[C@@]12C[C@@H](c3ccoc3)OC(=O)[C@@H]1CC[C@]1(C)[C@H]2[C@@H]2C=C[C@@]1(O)C(=O)O2 [Columbin] | 1.06
10 | Clc1ccc(OC[C@H]2CCN2)cn1 [Tebanicline hydrochloride] | 1.12
11 | CC(=O)OC(C)(C)/C=C/C(=O)[C@](C)(O)[C@H]1[C@H](O)C[C@@]2(C)[C@@H]3CC=C4[C@H](C[C@H](O)C(=O)C4(C)C)[C@]3(C)C(=O)C[C@]12C [Cucurbitacin B] | 0.223
12 | CC1(C)C(=O)N(c2ccc(C#N)c(C(F)(F)F)c2)C(=O)N1CCCCO | 1.27
13 | C=C1CC[C@H]2[C@@H](/C=C(\C)C(=O)[C@@]3(O)C[C@H](C)[C@H](O)[C@@H]3[C@@H]1O)C2(C)C [Lathyrol] | 1.09
14 | CN1[C@H]2C[C@H](OC(=O)[C@H](CO)c3ccccc3)C[C@@H]1[C@@H](O)C2 [Anisodamine] | 1.1
15 | Cc1c([C@H](C)[C@@H]2NC[C@@H](C)C[C@H]2O)ccc2c1C[C@H]1[C@H]2CC=C2C[C@@H](O)CC[C@@]21C [Veratramine] | 1.12
16 | COc1cc([C@@H]2c3cc4c(cc3[C@H](O)[C@H]3COC(=O)[C@H]23)OCO4)cc(OC)c1O [4'-Demethylpodophyllotoxin] | 0.68
17 | C/C(=C\c1csc(C)n1)[C@@H]1C[C@@H]2O[C@]2(C)CCC[C@H](C)[C@H](O)[C@@H](C)C(=O)C(C)(C)[C@@H](O)CC(=O)O1 [Epothilone B] | 0.141
18 | CN[C@@H](Cc1c[nH]c2ccccc12)C(=O)O [Abrine] | 1.08

Row | SMILES | cell viability
19 | COc1ccc(/C=C/c2cc(OC)cc(OC)c2)cc1 [Trimethoxystilbene] | 1.05
20 | CC(=O)O[C@H]1C(=O)[C@@]2(C)[C@H]([C@H](OC(=O)c3ccccc3)[C@]3(O)C[C@H](O)C(C)=C1C3(C)C)[C@]1(OC(C)=O)CO[C@@H]1C[C@@H]2O [Baccatin III] | 0.968
21 | CN(C(=O)/C=C/c1ccoc1)[C@@H]1CC[C@@]2(O)[C@H]3Cc4ccc(O)c5c4[C@@]2(CCN3CC2CC2)[C@H]1O5 [Nalfurafine hydrochloride] | 0.993
22 | C[C@H]1CCC2N(C1)C[C@H]1C3CC4[C@@H](CC(=O)C5C[C@@H](O)CC[C@@]54C)C3CCC1[C@]2(C)O (stereo not given in full) [Peiminine] | 1.12
23 | Clc1ccc(C(OCCN2CCCCC2)c2ccccc2)cc1 (stereo not given) [Cloperastine hydrochloride] | 1.15
24 | N#Cc1c(Oc2cccc(OS(=O)(=O)CCCC(F)(F)F)c2)cccc1C(F)(F)F | 1.01
25 | O=C(CBr)c1ccc(O)cc1 [PTP Inhibitor I] | 1.01
26 | CC(C)[C@]12O[C@H]1[C@@H]1O[C@]13[C@]1(O[C@H]1C[C@H]1C4=C(CC[C@@]13C)C(=O)OC4)[C@@H]2O [Triptolide] | 0.121
27 | C[C@H]1CCC/C=C/[C@@H]2C[C@H](O)C[C@H]2[C@H](O)/C=C/C(=O)O1 [Brefeldin A] | 0.0967
28 | COc1ccc(/C=C2\CCCN=C2c2cccnc2)c(OC)c1 [GTS 21 dihydrochloride] | 1.13
29 | Cn1c(CCCCCCC(=O)NO)nc2cc(N(CCCl)CCCl)ccc21 [Minomustine] | 1.12
30 | CC1(C)C(C(=O)Nc2ccc(S(=O)(=O)c3ccc(NC(=O)C4C(C)(C)C4(C)C)cc3)cc2)C1(C)C | 0.839
31 | CC(=O)OC12COC1CC(O)C1(C)C(=O)C(O)C3=C(C)C(O)CC(O)(C(OC(=O)c4ccccc4)C21)C3(C)C (stereo not given) [10-Deacetylbaccatin III] | 1.13
32 | COc1cc([C@@H]2c3cc4c(cc3[C@@H](O)[C@H]3COC(=O)[C@H]23)OCO4)cc(OC)c1O [4'-Demethylepipodophyllotoxin] | 0.402
33 | Oc1cc(O)cc(/C=C/c2ccc(O)cc2O)c1 [Oxyresveratrol] | 0.982
34 | C/C(=C\c1csc(C)n1)[C@@H]1C[C@@H]2O[C@@H]2CCC[C@H](C)[C@H](O)[C@@H](C)C(=O)C(C)(C)[C@@H](O)CC(=O)O1 [Epothilone A] | 0.0991
35 | CC(C)[C@H](N)C(=O)N1CCC[C@H]1B(O)O [Talabostat mesylate] | 0.987
